The source of these data is PubChem BioAssay AID686979 (National Center for Advancing Translational Sciences (NCATS), 2013).

Several values for one entry are separate records, joined by “and”; a condition that tells them apart may be missing. Equal values may be shown once. The campaign covered roughly 420,000 compounds. About 50,000 (12%) were called active. About 26% were inconclusive and are not listed. Many of the other results were omitted from the sample, so actives are more common in it than they were. Unmarked numbers belong to inactive results. The call rests on the fitted dose curve; in most records, active means well fitted inhibition curve with a large enough effect; inconclusive means small, poorly fitted or top-dose-only effect; inactive means flat fitted curve, though single readings scatter.
On the % scale 0 is the no-effect control and ±100 the full control effect; potency means the concentration at half of the fitted maximal effect.

The nature of this assay: qHTS for Inhibitors of human tyrosyl-DNA phosphodiesterase 1 (TDP1): qHTS in cells in presence of CPT. Further: nearly all actives have a fitted effect of over 55% in size. To be noted: chicken DT40 Tdp1-/-;hTDP1 cells + 20 nM CPT, ATP luminescence, 48 h; series mostly up to 46.2 µM; activity change, negative = growth inhibition: at the top concentration. Put shortly: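 Chicken DT40 Tdp1-/- cells complemented with human TDP1, 400 cells/well, exposed to compounds plus 20 nM camptothecin for at least 48 h at 37 C; viability read as ATP content by CellTiter-Glo luminescence.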
(In general: In qHTS, concentration-response curves come from the screen itself.)
As for `COc1cccc(N2CC(NC(=O)/C=C\c3ccccc3)CC2=O)c1` (stereo not drawn), the “activity change, negative = growth inhibition” value was -23.1%.

As to `Cc1ccc(C(=O)c2ccc(N3CCN(C)CC3)c([N+](=O)[O-])c2)cc1`, the Potency is 18.4 µM (active).

In the case of `CCN(CC)CCNC(=O)c1ccc(NC(=O)c2cc(-c3ccncc3)nc3ccccc23)cc1`, the Potency was 14.6 µM (active).

Take `CN(C)S(=O)(=O)N1CCC(Oc2cccc(C(=O)NCCCC3CCCC3)c2)CC1`: the Potency is 18.4 µM (active).

Take `COc1ccc(CCNC(=O)CC2SC(=Nc3cc(C)cc(C)c3)NC2=O)cc1OC` (stereo not drawn): the “activity change, negative = growth inhibition” value was -27.2%.

Turning to `Fc1ccc(Nc2nnns2)cc1`, the “activity change, negative = growth inhibition” value was -18.8%.

`O=C(Nc1nnc([C@H]2C[C@H](O)[C@@H](CO)O2)s1)c1cccc(Cl)c1`: the “activity change, negative = growth inhibition” value was -16.4%.

For the compound `Cc1cc(-c2n[nH]c(=S)n2/N=C/c2ccco2)n[nH]1`, the “activity change, negative = growth inhibition” value was 1.05%.

As for `C=CCSc1nnc(NC(=O)c2ccc(NC(C)=O)cc2)s1`, the “activity change, negative = growth inhibition” value was -16.9%.

In the case of `O=C(CC12CC3CC(CC(C3)C1)C2)NCc1ccco1`, the “activity change, negative = growth inhibition” value was -12.8%.

`O=C(Nc1ccc(OC(F)(F)F)cc1)c1ccc2c(c1)no[n+]2[O-]`: the Potency was 4.11 µM (active).

Turning to `COc1cc(/C=C/c2ccc(/C=C/c3cc(OC)c(OC)c(OC)c3)cc2)cc(OC)c1OC`, the “activity change, negative = growth inhibition” value was -24.1%.

Take `COc1cccc(C(=O)NNC(=O)c2cccc(F)c2)c1`: the “activity change, negative = growth inhibition” value was 0.0986%.

Turning to `COc1ccc(NC(=S)NC2CCS(=O)(=O)C2)cc1` (stereo not drawn), the “activity change, negative = growth inhibition” value is 1.76%.

With `CC(C)(C)NC(=O)NCc1ccco1`, the “activity change, negative = growth inhibition” value is -26.1%.

For `CCOC(=O)CSc1nnc(-c2ccco2)n1C`, the “activity change, negative = growth inhibition” value is -0.885%.

Turning to `COc1cccc2c1cc1c(=O)n(CC(=O)N3CCN(c4cccc(Cl)c4)CC3)nc(C)n12`, the “activity change, negative = growth inhibition” value is -12.6%.

With `CCOC(=O)c1cnc(-n2nc(C)cc2C)nc1Nc1cccc(C(C)=O)c1`, the Potency is 16.4 µM (active).

`COc1cc(OC)c(NC(=O)C2CCCN2C(=O)OCc2ccccc2)cc1Cl` (stereo not drawn): the “activity change, negative = growth inhibition” value is -5.29%.

On to `CC(=O)Nc1c2c(nn1-c1ccc(C)cc1C)CS(=O)C2` (stereo not drawn), for which the “activity change, negative = growth inhibition” value was 7.09%.

On to `CC(NC(=O)c1cc(Sc2ccc(F)cc2F)nc2ccccc12)c1ccccc1` (stereo not drawn), for which the Potency is 13 µM (active).

As to `O=[N+]([O-])c1ccc(N2CCOCC2)cc1`, the “activity change, negative = growth inhibition” value was -4.01%.

On to `S=c1[nH]nc(-c2ccccc2)n1/N=C/c1c[nH]c2ccccc12`, for which the “activity change, negative = growth inhibition” value is -3.77%.

Consider `Cc1csc(NC(=O)Nc2ccccc2[N+](=O)[O-])n1`, for which the “activity change, negative = growth inhibition” value was 0.264%.

With `Cc1ccc(CNC(=O)C(=O)c2cn(CC(=O)N3CCCC3)c3ccccc23)cc1`, the “activity change, negative = growth inhibition” value was -29.5%.

As for `CCOC(=O)c1ccc(-c2ccc(/C=C(\C#N)C(=O)Nc3ccc(OCC)cc3)o2)cc1`, the “activity change, negative = growth inhibition” value was -5.81%.

For `Cc1ccccc1C(=O)NCC(c1ccco1)N1CCc2ccccc21` (stereo not drawn), the “activity change, negative = growth inhibition” value is 0.122%.

Consider `Cc1ccccc1NC(=O)c1cc(S(=O)(=O)Nc2cccc(C(=O)O)c2)ccc1Cl`, for which the “activity change, negative = growth inhibition” value was -2.45%.

With `Cc1ccccc1NC(=O)c1c(NC(=O)c2ccccc2F)sc2c1CCC(C)C2` (stereo not drawn), the “activity change, negative = growth inhibition” value was 6.23%.

`CCCn1nc(NS(=O)(=O)c2ccc(F)cc2)c2cc3ccccc3nc21`: the “activity change, negative = growth inhibition” value is -5.62%.

Regarding `Cc1nnc2n1N=C(c1ccccc1)CS2`, the “activity change, negative = growth inhibition” value is 13.6%.

With `COCCN1Cc2cccc(C(=O)Nc3ccccc3OC)c2C1=O`, the “activity change, negative = growth inhibition” value is -15%.

With `Oc1c(Cl)cc(Cl)c(Cl)c1Cc1c(O)c(Cl)cc(Cl)c1Cl`, the Potency was 4.73 µM (active) and 23.1 µM (active) and 3.26 µM (active).

Regarding `O=C(Nc1ccc(O)cc1)c1ccc(NC(=O)c2ccco2)cc1`, the “activity change, negative = growth inhibition” value was -8.54%.

As to `Nc1nc(SCC(=O)NCCN2CCOCC2)nc2sc3c(c12)CCC3`, the “activity change, negative = growth inhibition” value was 1.37%.

Regarding `CCOC(=O)C1(Cc2cccc(OC)c2)CCCN(S(=O)(=O)c2cccnc2)C1` (stereo not drawn), the “activity change, negative = growth inhibition” value was -5.29%.

With `COc1ccccc1CNC(=O)C1Cc2ccccc2C(=O)O1` (stereo not drawn), the “activity change, negative = growth inhibition” value is -13%.

For `Cc1cc(C(=O)COc2ccccc2[N+](=O)[O-])c(C)n1-c1cccc(S(=O)(=O)N2CCOCC2)c1`, the Potency was 16.4 µM (active).

Take `COc1cccc(-c2nc(S(=O)(=O)c3ccc(C)cc3)c(NCc3ccccc3)o2)c1`: the Potency is 16.4 µM (active).

With `Cc1[nH]c2ccccc2c1C(=O)COC(=O)C(C)C`, the “activity change, negative = growth inhibition” value is -4.53%.

Regarding `CC(C)[C@@H]1COC(c2cccc(C3=N[C@H](C(C)C)CO3)c2)=N1`, the Potency is 20.6 µM (active).

Regarding `COc1ccc(CCn2ccc(O)c(Cc3ccc(Cl)cc3Cl)c2=O)cc1OC`, the “activity change, negative = growth inhibition” value was 3.26%.

`CCC(=O)N1CCc2cc(S(=O)(=O)NCCC(=O)Nc3cccc(C)c3C)ccc21`: the “activity change, negative = growth inhibition” value was -22.6%.

On to `COc1ccc2oc(=O)c(C(=O)N3CCN(c4ccccc4F)CC3)cc2c1`, for which the “activity change, negative = growth inhibition” value was -26.6%.

For the compound `Cc1cccc2cc(CN(C(=O)c3cccs3)c3ccccc3)c(=O)[nH]c12`, the “activity change, negative = growth inhibition” value is -19.4%.

For the compound `CC1CN(C(=O)c2ccccc2NS(=O)(=O)c2cccc([N+](=O)[O-])c2)CC(C)O1` (stereo not drawn), the Potency entry was “inactive”.

As for `CN1C(C(=O)NCC2CC2)CC2Cn3c(nc4ccccc43)C21` (stereo not drawn), the “activity change, negative = growth inhibition” value was -23.8%.

Take `c1ccc2cc(C3=NCCN3)ccc2c1`: the “activity change, negative = growth inhibition” value is 4.03%.
